Data on 16 compounds can be found in PubChem BioAssay (Tox21).

Several values for one entry are separate records, joined by “and”; a condition that tells them apart may be missing. Equal values may be shown once. Inconclusive results are not listed. Activity calls are given as the source filed them. Unless noted, the call rests on the fitted dose curve; in most records, active means well fitted curve in the direction sought with a large enough effect in the repeat runs; inconclusive means weak or mixed curves; inactive means no such curve, though single readings can be large; an effect the other way counts as inactive or inconclusive.

The nature of experiment [1]: qHTS assay for small molecule agonists of the p53 signaling pathway (AID 651631; calls by dose curve; further: nearly all actives have a fitted effect of over 15% in size; further: potency means the concentration at half of the fitted maximal effect). A digest of the protocol: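 p53RE-bla HCT-116 cells; compounds 16 h, 37 °C; LiveBLAzer B/G FRET substrate 2 h RT; fluorescence intensity read-out, qHTS format.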
Background: qHTS replaces the single test concentration by a dilution series.

Experiment [2] is described as follows: qHTS assay for small molecules that induce genotoxicity in human embryonic kidney cells expressing luciferase-tagged ATAD5 - cell viability (AID 651634; calls by dose curve; further: nearly all actives have a fitted effect of over 25% in size). In short, it runs like this: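 HEK293T cells carrying luciferase-tagged ATAD5, 2,000 cells/well, exposed to compound for 15.5 hr at 37C. Viability read as live-cell protease activity by CellTiter-Fluor fluorescence after 30 min at 37C.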

The nature of experiment [3]: qHTS assay for small molecule disruptors of the mitochondrial membrane potential (AID 720635). Further: potency means the concentration at half of the fitted maximal effect. In short, it runs like this: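 HepG2 cells (2,000/well) attached overnight at 37C, then took compound for 1 hr at 37C, 5% CO2. Mito-MPS dye was added for 30 min; fluorescence was read at 490/535 nm (monomers) and 540/590 nm (aggregates).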
Experiment [4] in a line: qHTS assay to test for compound auto fluorescence at 590 nm (red) in HepG2 cells (AID 720674). A digest of the protocol:
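Rose Bengal sodium served as the red fluorophore standard. HepG2 monolayers (overnight attachment, MEM with 10% FBS) were exposed to test compounds for 1 hr at 37 C and read at Ex 540/Em 590 nm.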

A short description of experiment [5]: qHTS assay to test for compound auto fluorescence at 460 nm (blue) in HEK293 cells (AID 720678). In short, it runs like this: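 Measured: blue fluorescence (Ex 405/Em 460 nm) of compound-treated HEK293 cells, incubated overnight at 37C with 5% CO2 and scaled to triamterene equivalents.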
A short description of experiment [6]: qHTS assay to test for compound auto fluorescence at 535 nm (green) in HEK293 cells (AID 720680).
The target of experiment [7] is Glucocorticoid receptor (Homo sapiens) (UniProt P04150). Briefly: qHTS assay to identify small molecule agonists of the glucocorticoid receptor (GR) signaling pathway (AID 720691; active means well fitted activation curve with a large enough effect in the signal ratio in the repeat runs, not every such curve was filed as active; the % refers to the signal ratio). In short, it runs like this: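 GR-bla HeLa cells carrying a GRE-driven beta-lactamase reporter, exposed to compounds for 18 h at 37 C. Reporter activation read as fluorescence after 2 h with LiveBLAzer B/G FRET substrate at room temperature.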

Experiment [8] can be described thus: qHTS assay to identify small molecule antagonists of the glucocorticoid receptor (GR) signaling pathway - cell viability counter screen (AID 720693). Further: nearly all actives have a fitted effect of over 55% in size.
Experiment [9] is described as follows: qHTS assay for identifying genotoxic compounds that show differential cytotoxicity against isogenic chicken DT40 cell lines with known DNA damage response pathways - wild type cell line (AID 743012). Further: nearly all actives have a fitted effect of over 60% in size. Further: potency means the concentration at half of the fitted maximal effect. In short, it runs like this:
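Wild-type DT40 cells (300/well) exposed to compounds for 40 hours at 37 C/5% CO2. Viability read by CellTiter-Glo luminescence after 30 min at room temperature.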

Experiment [10] in a line: qHTS assay for identifying genotoxic compounds that show differential cytotoxicity against isogenic chicken DT40 cell lines with known DNA damage response pathways - Rev3 mutant cell line (AID 743014). Further: nearly all actives have a fitted effect of over 55% in size. Further: potency means the concentration at half of the fitted maximal effect.
The nature of experiment [11]: qHTS assay for identifying genotoxic compounds that show differential cytotoxicity against isogenic chicken DT40 cell lines with known DNA damage response pathways - Rad54/Ku70 mutant cell line (AID 743015). Further: nearly all actives have a fitted effect of over 60% in size. Further: potency means the concentration at half of the fitted maximal effect.
The nature of experiment [12]: qHTS assay to identify small molecule antagonists of the thyroid receptor (TR) signaling pathway - cell viability counter screen (AID 743064). Further: nearly all actives have a fitted effect of over 50% in size. In short, it runs like this: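 GH3.TRE-Luc cells, 4 h pre-plating; cpd + T3 1 nM final; 37 °C 23.5 h; CellTiter-Fluor 30 min; fluorescence read.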
Experiment [13] can be described thus: qHTS assay to identify small molecule antagonists of the thyroid receptor (TR) signaling pathway (AID 743065). Further: series mostly up to about 70 µM; nearly all actives have a fitted effect of over 55% in size. In short, it runs like this: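 GH3.TRE-Luc rat pituitary cells carrying two TR response elements driving luciferase were plated for 4 h, given compound plus 1 nM T3 (final), and incubated 23.5 h at 37 C. ONE-Glo luminescence measured reporter inhibition; CellTiter-Fluor fluorescence tracked cytotoxicity.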

For experiment [14], the system named is thyroid hormone receptor (rat, GH3 cells). Nature of the experiment: qHTS assay to identify small molecule agonists of the thyroid receptor (TR) signaling pathway (AID 743066; calls by dose curve).
Experiment [15] deals with Estrogen receptor (Homo sapiens) (UniProt P03372). Nature of the experiment: qHTS assay to identify small molecule agonists of the estrogen receptor alpha (ER-alpha) signaling pathway (AID 743075; calls by dose curve;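 further: HEK293 GripTite cells with ER-alpha and UAS-driven beta-lactamase reporter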).
The nature of experiment [16]: qHTS assay to identify small molecule antagonists of the estrogen receptor alpha (ER-alpha) signaling pathway using the BG1 cell line (AID 743080; calls by dose curve;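 further: BG1 cells stimulated with 17beta-estradiol alongside compound; series mostly up to about 70 µM; nearly all actives have a fitted effect of over 25% in size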). In short, it runs like this:
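Quantitative HTS on the Tox21 10K library: BG1 cells with endogenous ER-alpha and ERE-luciferase reporter, 17beta-estradiol stimulation, 21.5 h compound exposure, luminescence endpoint with parallel fluorescence cytotoxicity counter-read.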

Experiment [17] addresses Peroxisome proliferator-activated receptor gamma (Homo sapiens) (UniProt P37231). Briefly: qHTS assay to identify small molecule agonists of the peroxisome proliferator-activated receptor gamma (PPARg) signaling pathway (AID 743094; active means well fitted activation curve with a large enough effect in the signal ratio in the repeat runs, not every such curve was filed as active; the % refers to the signal ratio). A digest of the protocol:
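GeneBLAzer PPARg UAS-bla HEK293H cells were plated, rested 5 h, then exposed to compounds for 17 h at 37C. Beta-lactamase activity was read by LiveBLAzer B/G FRET substrate fluorescence after 1 h at room temperature.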

The target in experiment [18] is Nuclear receptor subfamily 1 group I member 2 (Homo sapiens) (UniProt O75469). Nature of the experiment: Human pregnane X receptor (PXR) activation by small molecules, qHTS assay (AID 1346985). Further: nearly all actives have a fitted effect of over 40% in size. In short, it runs like this: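 DPX-2 cells (HepG2 co-transfected with a PXR response element and a CYP3A4-promoter luciferase construct) were seeded at 2,000 per well, rested 5 hr at 37C, then exposed to DMSO-dissolved compounds for 24 hr. Activation was read as luciferase luminescence.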

A short description of experiment [19]: qHTS assay to identify small molecule that activate the aryl hydrocarbon receptor (AhR) signaling pathway - cell viability counter screen (AID 743086).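 Further: HepG2 liver cells carrying the AhR DRE luciferase reporter; series mostly up to about 70 µM; nearly all actives have a fitted effect of over 45% in size.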 A digest of the protocol:
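HepG2-AhR-luc (HG2L7.5c1) cells, 4000/well, were preincubated 5 h at 37C, exposed to compound in qHTS format for 24 hr at 37C, then given CellTiter-Fluor for 30 min; viability was read as fluorescence in the reporter wells.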

Experiment [20] can be described thus: qHTS assay to test for compound auto fluorescence at 590 nm (red) in HEK293 cell free culture (AID 720683). In short, it runs like this: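 Tox21 10K library compounds were pinned into cell-free DMEM with 10% FBS and fluorescence was read at excitation 540 nm. Activity is expressed as Rose Bengal sodium equivalency.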

Sequence of Peroxisome proliferator-activated receptor gamma (Homo sapiens) (P37231 whole entry, looked up): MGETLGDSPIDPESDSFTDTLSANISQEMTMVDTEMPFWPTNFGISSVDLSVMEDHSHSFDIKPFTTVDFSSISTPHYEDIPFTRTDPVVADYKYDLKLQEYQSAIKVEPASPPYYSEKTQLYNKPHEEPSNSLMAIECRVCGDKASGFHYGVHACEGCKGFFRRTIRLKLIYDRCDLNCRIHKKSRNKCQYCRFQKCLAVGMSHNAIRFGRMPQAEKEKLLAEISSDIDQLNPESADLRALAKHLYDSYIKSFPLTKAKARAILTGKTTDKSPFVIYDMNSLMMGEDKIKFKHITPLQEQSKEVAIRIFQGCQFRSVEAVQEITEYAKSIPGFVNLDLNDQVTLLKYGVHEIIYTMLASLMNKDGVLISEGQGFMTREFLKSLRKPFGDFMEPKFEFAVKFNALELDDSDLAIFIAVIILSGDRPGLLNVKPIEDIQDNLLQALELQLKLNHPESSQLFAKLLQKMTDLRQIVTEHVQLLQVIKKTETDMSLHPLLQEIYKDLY
Sequence of Glucocorticoid receptor (Homo sapiens) (P04150 whole entry, looked up): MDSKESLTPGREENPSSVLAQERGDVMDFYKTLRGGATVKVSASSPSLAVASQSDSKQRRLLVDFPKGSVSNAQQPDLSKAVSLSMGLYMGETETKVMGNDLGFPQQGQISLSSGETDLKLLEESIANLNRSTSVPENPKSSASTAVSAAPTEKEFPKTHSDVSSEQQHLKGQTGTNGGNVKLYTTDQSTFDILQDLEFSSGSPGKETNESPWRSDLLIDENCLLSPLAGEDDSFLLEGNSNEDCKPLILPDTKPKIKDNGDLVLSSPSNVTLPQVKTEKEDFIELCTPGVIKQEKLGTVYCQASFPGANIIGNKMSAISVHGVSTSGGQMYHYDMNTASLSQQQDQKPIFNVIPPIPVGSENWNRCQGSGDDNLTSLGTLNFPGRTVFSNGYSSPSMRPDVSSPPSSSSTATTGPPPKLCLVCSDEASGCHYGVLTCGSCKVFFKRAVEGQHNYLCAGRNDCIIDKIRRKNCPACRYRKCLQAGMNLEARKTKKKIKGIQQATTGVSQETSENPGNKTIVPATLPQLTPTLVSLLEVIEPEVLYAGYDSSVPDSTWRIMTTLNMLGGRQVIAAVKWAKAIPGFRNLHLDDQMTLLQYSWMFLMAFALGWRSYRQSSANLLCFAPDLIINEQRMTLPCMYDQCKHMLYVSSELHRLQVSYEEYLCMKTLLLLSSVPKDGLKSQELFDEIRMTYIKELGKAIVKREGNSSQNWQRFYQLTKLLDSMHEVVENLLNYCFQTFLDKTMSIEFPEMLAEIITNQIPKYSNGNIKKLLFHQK
Sequence of Estrogen receptor (Homo sapiens) (P03372 whole entry, looked up): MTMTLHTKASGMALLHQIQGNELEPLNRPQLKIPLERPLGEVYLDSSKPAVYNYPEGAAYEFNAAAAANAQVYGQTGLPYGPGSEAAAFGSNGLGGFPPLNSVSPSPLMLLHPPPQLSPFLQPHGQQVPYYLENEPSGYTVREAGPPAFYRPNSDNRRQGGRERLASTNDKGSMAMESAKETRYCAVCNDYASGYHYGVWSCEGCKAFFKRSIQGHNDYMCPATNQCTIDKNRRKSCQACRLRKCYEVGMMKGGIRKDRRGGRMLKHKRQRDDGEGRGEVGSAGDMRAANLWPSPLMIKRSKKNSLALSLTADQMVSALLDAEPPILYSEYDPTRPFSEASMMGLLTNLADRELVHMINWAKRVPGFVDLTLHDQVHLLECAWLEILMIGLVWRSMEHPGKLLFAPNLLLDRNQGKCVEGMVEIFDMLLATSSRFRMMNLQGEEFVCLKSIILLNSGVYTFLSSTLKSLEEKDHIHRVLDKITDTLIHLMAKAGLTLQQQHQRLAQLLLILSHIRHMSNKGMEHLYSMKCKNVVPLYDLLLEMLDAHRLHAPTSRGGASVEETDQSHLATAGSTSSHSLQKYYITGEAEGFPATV

In the case of `CC[N+](C)(CC)CCOC(=O)C(O)(c1ccccc1)c1ccccc1`, the Potency entry in experiment [1], in experiment [2], in experiment [3], in experiment [5], in [6] and in [7] was “inactive” each time. Moreover, the Potency result in [8], in experiment [9], in [10], in experiment [11], in experiment [12] and in experiment [13] was “inactive” throughout. In addition, the Potency entry in experiment [14], in experiment [15], in experiment [16], in experiment [17] and in [18] was “inactive” throughout. Further, in experiment [4], the result was inactive.
As for `CCCCNCC(O)c1ccc(O)cc1` (configuration not stated), the Potency result in experiment [1], in experiment [2], in [3], in experiment [5], in experiment [6] and in experiment [7] was “inactive” each time. The Potency entry in experiment [8], in [9], in experiment [10], in experiment [11], in experiment [12] and in experiment [13] was “inactive” throughout. In addition, the Potency result in experiment [14], in [19] and in experiment [18] was “inactive” in each case. Also, the result in [4] was inactive.
On to `O=[N+]([O-])c1ccccc1Cl`, for which the outcome in experiment [4] and in [20] was inactive. Besides, the Potency result in [5], in experiment [6] and in experiment [13] was “inactive” throughout.
As to `C=CC(=O)OCCCCCCCC(C)C`, in experiment [1], the Potency entry is “inactive”.
With `Oc1c(Cl)cc(Cl)cc1Cl`, the Potency in experiment [3] was 17 µM (active) and 48.6 µM (active). Moreover, the compound was called inactive in experiment [4] and in experiment [20]. The Potency result in [5], in experiment [6], in experiment [13] and in experiment [14] was “inactive” in each case.
In the case of `CCC1(c2cnc[nH]2)Cc2ccccc2C1`, the Potency entry in [5], in [8], in experiment [13], in experiment [14], in [15] and in experiment [16] was “inactive” throughout. In addition, the Potency result in experiment [19] and in [17] was “inactive” throughout. For the same compound, in experiment [20], the result was inactive. Also, the Potency in [9] was 21.1 µM (active) and 26.6 µM (active); in [10] it was 26.6 µM (active); in experiment [11] it was 26.6 µM (active).
For `NC(=Nc1ccccc1)Nc1ccccc1`, the Potency entry in [1] is “inactive”.
For the compound `c1ccccc1`, in [4], the result was inactive. The Potency result in experiment [6], in experiment [7], in experiment [8], in experiment [9], in [10] and in [11] was “inactive” each time. Further, the Potency result in experiment [12], in experiment [13], in experiment [14], in experiment [15], in experiment [16] and in experiment [17] was “inactive” throughout.
Take `Cc1cc([N+](=O)[O-])ccc1N`: the Potency entry in experiment [1] was “inactive”.
Same read-out and setting: the result for `COc1ccccc1[N+](=O)[O-]` reads “inactive”; that for `C[C@@]12C(=O)OC(=O)[C@]1(C)C1CCC2O1`, 1.6 µM (active).
On the same count and under the same terms, with `O=P(OC(CCl)CCl)(OC(CCl)CCl)OC(CCl)CCl` the entry was “inactive”.
Turning to `CN(C)CCCCCCN(C)C`, the Potency result in [2], in experiment [3], in experiment [5], in experiment [6], in experiment [7] and in [8] was “inactive” in each case. Besides, the Potency result in experiment [9], in experiment [10], in [11], in experiment [12], in [13] and in experiment [14] was “inactive” in each case. Moreover, the Potency entry in experiment [19] is “inactive”. Further, the result in experiment [4] and in [20] was inactive.
On to `Cc1ccc([N+](=O)[O-])cc1N`, for which the Potency result in [1] is “inactive”.
As to `CC(C)(C)c1ccc(O)cc1`, the Potency in experiment [3] was 55.8 µM (active) and 43.3 µM (active). The call in [4] and in [20] was inactive. Also, the Potency entry in experiment [5] and in [6] was “inactive” throughout.
`CCC1(CC)C(=O)NC(=O)N(C)C1=O`: the Potency result in experiment [1], in [2], in [3], in [5], in experiment [6] and in experiment [7] was “inactive” each time. The Potency result in experiment [8], in experiment [9], in experiment [10], in experiment [11], in [12] and in experiment [13] was “inactive” in each case. The Potency entry in experiment [14], in [15], in experiment [16], in [17] and in experiment [18] was “inactive” each time. Also, the outcome in experiment [4] and in experiment [20] was inactive.
